IDE exosite FP: insulin-degrading enzyme (human) exo-site inhibition; z-score at 20 µM; purified IDE, FL-6b probe fluorescence polarization; hits give low values; 17,000 compounds, 6.3% hits; P14735;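 active = z-score of -3 or lower, meaning strong loss of probe binding signal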;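 also: His-tagged human IDE residues 42-1019 made in E. coli with 30 nM FL-6b probe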
Numbers without * were called inactive. Only a selection was taken, and hits are over-represented in it overall.

SMILES | IDE exosite FP
COCC#Cc1ccc([C@H]2[C@H]3CN(C(=O)NC4CCCC4)CCCCN3[C@H]2CO)cc1 | -0.15
C[C@H](CO)N1C[C@H](C)[C@H](CN(C)S(=O)(=O)c2cccs2)OCc2ccccc2-c2ccccc2C1=O | 1.5
Cc1cccc(-c2ccc([C@H]3[C@@H](CO)N4CCCCN(CCC(F)(F)F)C[C@@H]34)cc2)c1 | 0.47
O=C(Nc1ccc(F)cc1)N1CC(=O)N2[C@@H](CO)[C@@H](c3ccc(-c4ccccc4)cc3)[C@@H]2C1 | -0.63
CCS(=O)(=O)N1CCCCN2[C@H](CO)[C@H](c3ccc(-c4ccc(C#N)cc4)cc3)[C@@H]2C1 | 2.2
N#C[C@H]1[C@H](c2ccccc2-c2cccc(F)c2)[C@@H](CO)N1C(=O)C1CCC1 | 1.5
CCC(=O)N1CC(=O)N2[C@H](C1)[C@@H](c1ccc(C#Cc3cccc(F)c3)cc1)[C@@H]2CO | -1.3
O=C(C[C@H]1CC[C@H]2[C@@H](COC[C@H](O)CN2Cc2ccc(C(F)(F)F)cc2)O1)N1CCc2ccccc2C1 | 1.1
N#C[C@H]1N[C@H](CO)[C@H]1c1ccc(C#Cc2ccccc2F)cc1 | -0.075
O=C(NCCN1CCCC1)[C@H]1[C@H](CO)[C@H]2Cn3c(cccc3=O)[C@H]2N1Cc1ccccn1 | 1.3
COc1ccccc1-c1ccc([C@H]2[C@@H](CO)N(C(=O)NC(C)C)[C@H]2C#N)cc1 | -16*
CC(C)NC(=O)N1CC(=O)N2[C@H](CO)[C@H](c3ccc(/C=C/c4ccccc4)cc3)[C@@H]2C1 | -2.1
O=C(C[C@H]1CC[C@H]2[C@@H](COC[C@@H](O)CN2Cc2ccc(Oc3ccccc3)cc2)O1)N1CCN(c2ccccc2)CC1 | 0.18
CCCC#Cc1ccc([C@H]2[C@H]3CN(C(=O)NC4CCCC4)CCCCN3[C@H]2CO)cc1 | -1.2
CO[C@@H]1CN(C)C(=O)c2ccc(NC(=O)C3CCOCC3)cc2OC[C@@H](C)N(Cc2ccc(F)cc2)C[C@H]1C | 1.2
CC(=O)N1CC(=O)N2[C@H](CO)[C@H](c3ccc(-c4cccc(C(=O)N(C)C)c4)cc3)[C@@H]2C1 | 1
Cc1cccc(-c2ccc([C@H]3[C@H]4CN(Cc5cncnc5)CCCCN4[C@H]3CO)cc2)c1 | -6*
CCC(=O)N1CC(=O)N2[C@H](CO)[C@@H](c3ccc(C#CCc4ccccc4)cc3)[C@H]2C1 | 0.71
COCC#Cc1ccc([C@@H]2[C@H](CO)N3CCCCN(S(=O)(=O)c4ccccc4F)C[C@@H]23)cc1 | -4.5*
O=C(Cc1ccccc1)N1CC(=O)N2[C@H](CO)[C@@H](c3ccc(C#CCc4ccccc4)cc3)[C@H]2C1 | 2.1
C[C@H](CO)N1C[C@H](C)[C@@H](CN(C)C(=O)Nc2ccccc2C(F)(F)F)OCc2cnnn2CCCC1=O | 0.23
O=C(NC1CCCC1)N1CC(=O)N2[C@H](CO)[C@H](c3ccc(/C=C/c4ccccc4)cc3)[C@@H]2C1 | -0.53
COc1cccc(-c2ccc([C@@H]3[C@@H](CO)N4CCCCN(S(=O)(=O)c5cn(C)cn5)C[C@@H]34)cc2)c1 | -14*
COc1cccc(S(=O)(=O)N2CCCCN3[C@@H](CO)[C@@H](c4ccc(-c5cccnc5)cc4)[C@@H]3C2)c1 | -6.3*
COCC#Cc1ccc([C@H]2[C@@H](CO)N3CCCCN(S(=O)(=O)c4ccccc4C)C[C@H]23)cc1 | 1.5
SMILES | IDE exosite FP
Cc1ccccc1S(=O)(=O)N1CCCCN2[C@H](CO)[C@H](c3ccc(-c4cncnc4)cc3)[C@H]2C1 | 5.4
CC(C)CC#Cc1ccc([C@@H]2[C@H](CO)N3CCCCN(S(=O)(=O)Cc4ccccc4)C[C@@H]23)cc1 | 3.4
C/C=C/c1ccc([C@H]2[C@H](CO)N(C(C)=O)[C@H]2CNC(=O)c2ccccc2)cc1 | -0.43
CN(C)CC#Cc1ccc([C@H]2[C@@H](CO)N3C(=O)CN(C(=O)Cc4ccccc4)C[C@@H]23)cc1 | -1.5
CCS(=O)(=O)N1CCCCN2[C@H](CO)[C@@H](c3ccc(C#Cc4ccccc4OC)cc3)[C@@H]2C1 | -11*
N#Cc1cccc(-c2ccc([C@@H]3[C@@H](CO)N4CCCCN(C(=O)Nc5ccc(F)cc5)C[C@H]34)cc2)c1 | 4.7
N#Cc1cccc(-c2ccc(C3[C@@H]4CN(Cc5ccccc5)C[C@H]3N4)cc2)c1 (stereo partly drawn) | 1.1
O=S(=O)(c1ccccc1F)N1CCCCN2[C@H](C1)[C@H](c1ccc(-c3cccnc3)cc1)[C@@H]2CO | -0.54
COc1ccc(C#Cc2ccc([C@@H]3[C@H]4CN(C(=O)C5CCOCC5)CC(=O)N4[C@H]3CO)cc2)cc1 | 3.4
CC(=O)N1[C@H](CN(CC(C)C)C(=O)c2ccccn2)[C@@H](c2ccccc2)[C@@H]1CO | -0.43
CCC(=O)N1[C@H](CO)[C@H](c2ccc(-c3ccccc3)cc2)[C@@H]1CNC(=O)C1CC1 | -1.2
O=C(c1ccncc1)N1CC(=O)N2[C@H](CO)[C@H](c3ccc(/C=C/c4ccccc4)cc3)[C@@H]2C1 | -9.5*
O=C1N[C@@H](c2ccccc2)COCn2nncc2CC[C@@H]1Cc1ccccc1 | 1.4
COc1ccc(NC(=O)N2CC(=O)N3[C@H](CO)[C@@H](c4ccc(C5=CCCC5)cc4)[C@H]3C2)cc1 | 3.1
COCC#Cc1ccc([C@H]2[C@@H](CO)N3C(=O)CN(C(=O)CN4CCOCC4)C[C@@H]23)cc1 | 0.45
O=C(O)[C@H]1[C@H](CO)[C@H]2Cn3c(ccc(/C=C/c4ccccc4)c3=O)[C@H]2N1Cc1ccc2c(c1)OCO2 | -0.11
CCCNC(=O)N1[C@@H]2CN(C(=O)Nc3cccc(Cl)c3)c3ccccc3[C@@H]2[C@@H]1CO | 2.6
N#Cc1cccc(-c2ccc(C3[C@H]4CNC[C@@H]3N4Cc3cccc(F)c3)cc2)c1 (stereo partly drawn) | 1.7
O=C(Nc1cc(F)ccc1F)N1CC(=O)N2[C@H](CO)[C@H](c3ccc(-c4cccnc4)cc3)[C@H]2C1 | -4.5*
O=S(=O)(c1ccccc1)N1CCCCN2[C@H](CO)[C@@H](c3ccc(-c4cncnc4)cc3)[C@H]2C1 | 1.1
O=C1CNC[C@H]2[C@@H](c3ccc(-c4ccccc4F)cc3)[C@@H](CO)N12 | -1.5
OC[C@H]1[C@H](c2ccc(-c3ccccc3)cc2)[C@H]2CN(Cc3cncnc3)CCCCN21 | 0.9
Cc1noc(C)c1NC(=O)Nc1ccc2c(c1)C(=O)N([C@@H](C)CO)C[C@H](C)[C@H](CN(C)Cc1ccc3c(c1)OCO3)OCCCC[C@@H](C)O2 | 0.96
O=C(c1ccc(F)cc1)N1CCCCN2[C@H](CO)[C@@H](c3ccc(/C=C/c4ccccc4)cc3)[C@H]2C1 | -2.3
O=C(Nc1ccccc1F)N1CC(=O)N2[C@H](CO)[C@H](c3ccc(-c4ccccc4)cc3)[C@@H]2C1 | -0.51
CCC(=O)N1[C@H](C#N)[C@@H](c2ccccc2-c2ccccc2)[C@@H]1CO | 0.86
Cc1ccccc1-c1ccc([C@H]2[C@H](CO)N3CCCCN(S(C)(=O)=O)C[C@@H]23)cc1 | -4.6*
CCC(=O)N1CCCCN2[C@H](CO)[C@@H](c3ccc(-c4ccc(F)cc4)cc3)[C@@H]2C1 | 3.2
COc1cccc(NC(=O)N2CC(=O)N3[C@@H](CO)[C@@H](c4ccc(C5=CCCC5)cc4)[C@@H]3C2)c1 | -0.13
COc1ccccc1C#Cc1ccc([C@@H]2[C@@H](CO)N3CCCCN(S(C)(=O)=O)C[C@H]23)cc1 | -5.6*

Screens as filed in PubChem.
